We go through 42 molecules from the antibiotic and cytotoxicity screens of Wong et al. (2023).

The whole screen tested about 39,000 compounds, of which about 3,300 (8.5%) were called active. The full list was thinned out, with actives kept by preference.

The test concerns HepG2. Description: cytotoxicity call (relative viability < 0.9). The conditions noted are these: 10 µM.
As to `CN(C)C(=O)c1ccc(-c2cccc(-c3nc(C(=O)NCc4ccccc4)cc4c3[C@@H](CCO)N([S@@](=O)C(C)(C)C)C4)c2)cc1`, the cytotoxicity call is “inactive”. For `O=C(CCCCCC(=O)Nc1ccccc1O)N/N=C/C[P+](c1ccccc1)(c1ccccc1)c1ccccc1` the value was “inactive”.

Take `CC(C)NC(=O)Nc1cccc2c1O[C@H](CN(C)S(=O)(=O)c1cccs1)[C@H](C)CN([C@H](C)CO)C2=O`: the cytotoxicity call was “inactive”. With `CC(C)NC(=O)N(C)C[C@@H]1Oc2ccc(NC(=O)Nc3ccc4c(c3)OCO4)cc2C(=O)N([C@H](C)CO)C[C@H]1C` the entry was “inactive”.

Take `Cc1ccc(S(=O)(=O)N2C[C@H](O)COC[C@@H]3O[C@H](CC(=O)NCc4ccc5c(c4)OCO5)CC[C@H]32)cc1`: the cytotoxicity call is “active”. With `C[C@@H]1CN([C@@H](C)CO)C(=O)c2cc(NC(=O)Nc3ccc(C(F)(F)F)cc3)ccc2O[C@H]1CN(C)Cc1ccncc1` the entry was “active”.

As to `CC(C)(C)c1nc[nH]c1/C=c1\[nH]c(=O)/c(=C/c2ccccc2)[nH]c1=O`, the cytotoxicity call was “inactive”.

For `C[C@@H]1CCCCO[C@H](CN(C)C(=O)Nc2ccc3c(c2)OCO3)[C@H](C)CN([C@H](C)CO)C(=O)c2cc(NC(=O)Nc3ccccc3)ccc2O1`, the cytotoxicity call is “inactive”. For `O=C(N[C@H](c1ccc(F)cc1)c1ccc2ccccc2n1)C1CCN(CCOc2ccc(Cl)cc2)CC1` the value was “inactive”; for `C[C@@H]1CCCCO[C@@H](CN(C)Cc2ccccc2)[C@H](C)CN([C@@H](C)CO)C(=O)c2cc(NC(=O)Nc3ccc(F)cc3)ccc2O1`, “inactive”.

`C[C@@H]1CN([C@H](C)CO)C(=O)Cc2cc(NC(=O)Nc3ccc(C(F)(F)F)cc3)ccc2O[C@@H]1CN(C)Cc1ccc(Oc2ccccc2)cc1`: the cytotoxicity call is “active”.

Turning to `Cc1noc(C)c1S(=O)(=O)Nc1ccc2c(c1)CC(=O)N([C@H](C)CO)C[C@@H](C)[C@@H](CN(C)C(=O)Nc1ccccc1)O2`, the cytotoxicity call is “inactive”.

In the case of `C[C@H]1CCCCO[C@H](CN(C)CC2CCCCC2)[C@@H](C)CN([C@@H](C)CO)C(=O)c2cc(NC(=O)c3ccccc3)ccc2O1`, the cytotoxicity call is “inactive”. With `Cc1noc(C)c1S(=O)(=O)N(C)C[C@H]1Oc2ccc(NS(=O)(=O)c3ccc(F)cc3)cc2CC(=O)N([C@@H](C)CO)C[C@@H]1C` the entry was “inactive”. For `C[C@@H]1CCCCO[C@@H](CN(C)Cc2ccccc2)[C@H](C)CN([C@H](C)CO)C(=O)c2cc(NC(=O)NC3CCCCC3)ccc2O1`, the cytotoxicity call is “inactive”. For `C[C@@H]1CCCCO[C@@H](CN(C)C(=O)Cc2ccccc2)[C@H](C)CN([C@@H](C)CO)C(=O)c2cc(NS(=O)(=O)c3ccc(F)cc3)ccc2O1`, the cytotoxicity call is “inactive”.

As for `C[C@H](CO)N1C[C@H](C)[C@@H](CN(C)C)OCCCC[C@H](C)Oc2ccc(NC(=O)Nc3cccc4ccccc34)cc2C1=O`, the cytotoxicity call is “inactive”. Take `O=C(O)c1cc(O)c(O)c(O)c1`: the cytotoxicity call is “inactive”.

For the molecule `C[C@H]1CN([C@@H](C)CO)C(=O)c2cccc(NC(=O)C3CCCCC3)c2O[C@@H]1CN(C)Cc1ccc(Cl)c(Cl)c1`, the cytotoxicity call was “active”. In the case of `O=c1[nH]c(=O)c2ccccc2[nH]1`, the cytotoxicity call is “inactive”. For `CC(C)C(=O)O` the value was “inactive”. For `CC(=O)N[C@@H]1CC[C@H](CCNC(=O)C2CC2)O[C@H]1CO` the value was “inactive”; for `C[C@H]1CN([C@@H](C)CO)C(=O)Cc2cc(NC(=O)Nc3ccc(F)cc3)ccc2O[C@@H]1CN(C)C(=O)Nc1ccc(C(F)(F)F)cc1`, “inactive”. Take `C[C@H]1CN([C@@H](C)CO)S(=O)(=O)c2ccc(C#Cc3ccncc3)cc2O[C@H]1CN(C)C(=O)C1CCCCC1`: the cytotoxicity call was “inactive”. With `COc1ccc(-c2csc(C(C#N)=C3CCCCC3)n2)cc1` the entry was “inactive”; with `NCCCC[C@@H](N)C(=O)N[C@@H](Cc1c[nH]c2ccccc12)C(=O)N[C@@H](CCCCN)C(=O)O`, “inactive”.

For `C[C@H](CO)N1C[C@H](C)[C@@H](CN(C)S(=O)(=O)c2cn(C)cn2)Oc2ccc(NC(=O)Cc3cn(C)c4ccccc34)cc2C1=O`, the cytotoxicity call was “inactive”.

Consider `C[C@H]1CCCCO[C@@H](CN(C)S(=O)(=O)c2ccccc2)[C@@H](C)CN([C@@H](C)CO)C(=O)c2cc(NC(=O)C3CCCCC3)ccc2O1`, for which the cytotoxicity call is “inactive”. With `NNC(=O)CCCCC(=O)NO` the entry was “active”. For `COc1ccc(S(=O)(=O)Nc2ccc3c(c2)C(=O)N([C@@H](C)CO)C[C@H](C)[C@@H](CN(C)S(=O)(=O)c2ccc(Cl)cc2)OCCCC[C@H](C)O3)cc1` the value was “active”; for `COc1ccccc1C#Cc1ccc2c(c1)O[C@H](CN(C)Cc1cccnc1)[C@@H](C)CN([C@H](C)CO)S2(=O)=O`, “active”.

Regarding `Cc1ccc(S(=O)(=O)Nc2ccc3c(c2)C(=O)N([C@H](C)CO)C[C@H](C)[C@H](CN(C)C(=O)CCC(F)(F)F)OCCCC[C@@H](C)O3)cc1`, the cytotoxicity call is “inactive”.

As to `C[C@H](CO)N1C[C@H](C)[C@H](CN(C)C(=O)Cc2ccccc2)OCCCC[C@H](C)Oc2ccc(NC(=O)CCC(F)(F)F)cc2C1=O`, the cytotoxicity call was “inactive”.

Turning to `C[C@H](CO)N1C[C@H](C)[C@H](CN(C)Cc2ccc(-c3ccccc3)cc2)Oc2ccc(NC(=O)c3ccncc3)cc2CC1=O`, the cytotoxicity call was “inactive”.

`O=C(O[C@H]1[C@H](O)[C@@H](CO)O[C@H](c2c(O)cc(O)c(C(=O)c3ccc(O)cc3)c2O)[C@H]1OC(=O)c1cc(O)c(O)c(O)c1)c1cc(O)c(O)c(O)c1`: the cytotoxicity call was “active”.

Consider `C[C@@H]1CN([C@@H](C)CO)S(=O)(=O)c2ccc(C#CC3CC3)cc2O[C@H]1CN(C)C(=O)Cc1ccncc1`, for which the cytotoxicity call was “inactive”. With `CN1CCN(CCO)CC1` the entry was “inactive”; with `CC(C)NC(=O)N(C)C[C@H]1Oc2ccc(NC(=O)C3CCCCC3)cc2CC(=O)N([C@@H](C)CO)C[C@H]1C`, “inactive”; with `C[C@@H]1CN([C@H](C)CO)C(=O)c2cc(NC(=O)Nc3cccc4ccccc34)ccc2O[C@@H](C)CCCCO[C@@H]1CN(C)C(=O)C1CCCCC1`, “inactive”. Take `CN(C)C(=O)C[C@H]1CC[C@@H]2[C@H](COc3ccc(NS(=O)(=O)c4cccc(F)c4)cc3C(=O)N2C)O1`: the cytotoxicity call is “inactive”. For `C[C@@H]1CN([C@H](C)CO)C(=O)c2cc(NS(=O)(=O)c3ccc(Cl)cc3)ccc2O[C@@H](C)CCCCO[C@@H]1CN(C)C(=O)c1ccncc1` the value was “inactive”. For `Cc1noc(C)c1S(=O)(=O)Nc1cccc2c1O[C@H](CN(C)C(=O)NC1CCCCC1)[C@H](C)CN([C@H](C)CO)C2=O` the value was “inactive”.
